# Several values for one entry are separate records, joined by “and”; a condition that tells them apart may be missing. Equal values may be shown once. Results filed as inconclusive are left out. A call without a number means that no potency is given here. More than one record can exist for a structure, and the calls need not agree. Activity calls are given as the source filed them. Unless noted, calls follow the shape of the dose curve; as a rule, active = well fitted curve in the direction sought with a large enough effect in the repeat runs; inconclusive = weak or mixed curves; inactive = no such curve, though single readings can be large; an effect the other way counts as inactive or inconclusive.
# What was measured:
# [1] = target: Acetylcholinesterase (Homo sapiens) (UniProt P22303); experiment: Acetylcholinesterase (AChE) small molecule antagonists: enzyme-based qHTS assay (AID 1347397; calls by dose curve; also: nearly all actives have a fitted effect of over 55% in size; also: potency is read from the fitted curve at half-maximal effect); conditions: Potency: AChE enzyme activity inhibition
# Method in brief: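 rhAChE 50 mU/mL (dispensed) + cpd or DMSO, 30 min RT; add DTNB/acetylthiocholine cocktail, 10 min RT; colorimetric thiocholine readout. qHTS, 1536-well format.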
# [2] = target: Acetylcholinesterase (Homo sapiens) (UniProt P22303); experiment: Acetylcholinesterase (AChE) small molecule antagonists: fluorescence cell-based qHTS assay (AID 1347398; calls by dose curve; also: nearly all actives have a fitted effect of over 50% in size; also: potency is read from the fitted curve at half-maximal effect); conditions: Potency: AChE activity
# Method in brief: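 Read-out is Thiolite Green fluorescence at Ex/Em = 490/520 nm, formed by reaction with thiocholine released when cellular AChE in SH-SY5Y cells hydrolyzes acetylthiocholine. Compounds were preincubated 30 min at 37 C before substrate.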
# [3] = target: Acetylcholinesterase (Homo sapiens) (UniProt P22303); experiment: Acetylcholinesterase (AChE) small molecule antagonists: enzyme-based qHTS assay with human liver microsomes (AID 1347399; calls by dose curve; also: nearly all actives have a fitted effect of over 60% in size); conditions: Potency: qHTS inhibition
# Method in brief: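 Recombinant human AChE (50 mU/mL in the enzyme mix) and human liver microsomes (0.25 mg/mL final) were preincubated with compound and NADPH (0.25 mg/mL final) for 30 min at 37 C. Acetylthiocholine/DTNB was then added; thiocholine was read colorimetrically after 10 min at room temperature.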
# [4] = target: Cytochrome P450 2D6 (Homo sapiens) (UniProt P10635); experiment: Cytochrome P450 Family 2 Subfamily D Member 6 (CYP2D6) small molecule antagonists: luciferase reporter qHTS assay (AID 1671196); also: nearly all actives have a fitted effect of over 50% in size; also: potency is read from the fitted curve at half-maximal effect
# Method in brief: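 Inhibition of CYP2D6 was gauged by loss of luminescence, since light produced tracks the luciferin generated from a proluciferin substrate. A 10 min room-temperature preincubation preceded 1 h NADPH-supported turnover.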
# [5] = target: Cytochrome P450 2C19 (Homo sapiens) (UniProt P33261); experiment: Cytochrome P450 Family 2 Subfamily C Member 19 (CYP2C19) small molecule antagonists: luciferase reporter qHTS assay (AID 1671197); also: nearly all actives have a fitted effect of over 65% in size; also: potency is read from the fitted curve at half-maximal effect
# Method in brief: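 P450-Glo CYP2C19 system: enzyme-substrate mix with compound 10 min at room temperature, then NADPH regeneration solution, 1 h at 37C. Proluciferin-to-luciferin conversion detected by luminescence after 20 min with detection reagent; ketoconazole as positive control.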
# [6] = target: Cytochrome P450 2C9 (Homo sapiens) (UniProt P11712); experiment: Cytochrome P450 Family 2 Subfamily C Member 9 (CYP2C9) small molecule antagonists: luciferase reporter qHTS assay (AID 1671198); also: nearly all actives have a fitted effect of over 50% in size; also: potency is read from the fitted curve at half-maximal effect
# Method in brief: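 Enzyme-substrate mix preincubated with compound 10 min at room temperature; reaction started with NADPH regeneration solution, 1 h 37C. Luminescent luciferin product read after 20 min detection reagent.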
# [7] = target: Cytochrome P450 1A2 (Homo sapiens) (UniProt P05177); experiment: Cytochrome P450 Family 1 Subfamily A Member 2 (CYP1A2) small molecule antagonists: luciferase reporter qHTS assay (AID 1671199); also: nearly all actives have a fitted effect of over 50% in size; also: potency is read from the fitted curve at half-maximal effect
# Method in brief: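 Signal from luciferin formed by CYP1A2 from a proluciferin substrate is read as luminescence, expressed in relative luminescence units. Compounds sit with enzyme 10 min, NADPH-driven reaction runs 1 h, all at room temperature.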
# [8] = target: Voltage-gated inwardly rectifying potassium channel KCNH2 (Homo sapiens) (UniProt Q12809); experiment: Human Ether-a-go-go-Related Gene (hERG) channel small molecule antagonists: fluorescence cell-based qHTS assay (AID 1671200); also: nearly all actives have a fitted effect of over 50% in size; also: potency is read from the fitted curve at half-maximal effect
# Method in brief: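 First, 1000 cells per well are seeded and cultured overnight at 37 C. Next, FluxOR II dye is loaded for 1 h at room temperature, protected from light. After 10 more minutes, stimulus is added and fluorescence is read.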
# [9] = target: Cytochrome P450 3A4 (Homo sapiens) (UniProt P08684); experiment: Cytochrome P450 Family 3 Subfamily A Member 4 (CYP3A4) small molecule antagonists: luciferase reporter qHTS assay (AID 1671201); also: nearly all actives have a fitted effect of over 50% in size; also: potency is read from the fitted curve at half-maximal effect
# Method in brief: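 Enzyme and proluciferin substrate are mixed with test chemicals for 10 min, then NADPH regeneration system drives turnover for 1 h at room temperature. A detection reagent halts the reaction; luminescence after 20 min gives relative activity.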
# Cytochrome P450 3A4 (Homo sapiens), sequence (P08684 whole entry, looked up): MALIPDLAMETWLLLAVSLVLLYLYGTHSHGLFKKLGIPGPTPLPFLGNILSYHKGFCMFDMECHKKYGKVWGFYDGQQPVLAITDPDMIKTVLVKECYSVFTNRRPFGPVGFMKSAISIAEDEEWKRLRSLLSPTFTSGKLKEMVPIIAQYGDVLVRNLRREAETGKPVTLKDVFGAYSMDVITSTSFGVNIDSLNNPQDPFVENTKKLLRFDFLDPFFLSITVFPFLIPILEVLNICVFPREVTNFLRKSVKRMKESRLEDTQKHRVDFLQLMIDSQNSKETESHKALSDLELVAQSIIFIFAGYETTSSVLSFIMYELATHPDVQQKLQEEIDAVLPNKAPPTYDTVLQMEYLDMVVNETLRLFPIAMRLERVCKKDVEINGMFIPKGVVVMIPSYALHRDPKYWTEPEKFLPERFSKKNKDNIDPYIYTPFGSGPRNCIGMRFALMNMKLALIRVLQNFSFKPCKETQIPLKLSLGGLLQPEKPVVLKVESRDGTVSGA
# Acetylcholinesterase (Homo sapiens), sequence (P22303 whole entry, looked up): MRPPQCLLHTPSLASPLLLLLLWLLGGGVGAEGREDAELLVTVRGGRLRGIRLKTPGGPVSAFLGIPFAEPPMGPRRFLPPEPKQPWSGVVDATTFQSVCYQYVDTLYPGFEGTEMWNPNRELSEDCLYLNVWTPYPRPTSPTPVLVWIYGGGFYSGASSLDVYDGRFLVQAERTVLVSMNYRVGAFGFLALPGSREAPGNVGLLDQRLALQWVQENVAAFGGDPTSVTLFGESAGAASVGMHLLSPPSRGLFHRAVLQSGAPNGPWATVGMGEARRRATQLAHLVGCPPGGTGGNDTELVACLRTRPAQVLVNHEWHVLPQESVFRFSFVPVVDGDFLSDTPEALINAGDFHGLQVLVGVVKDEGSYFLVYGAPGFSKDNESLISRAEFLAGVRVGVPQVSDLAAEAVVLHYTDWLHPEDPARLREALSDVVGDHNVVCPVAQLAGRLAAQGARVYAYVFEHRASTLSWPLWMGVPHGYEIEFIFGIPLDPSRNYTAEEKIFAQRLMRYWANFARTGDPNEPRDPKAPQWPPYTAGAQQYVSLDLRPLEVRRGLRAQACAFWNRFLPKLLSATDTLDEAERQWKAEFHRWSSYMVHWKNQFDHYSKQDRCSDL
# Cytochrome P450 2C9 (Homo sapiens), sequence (P11712 whole entry, looked up): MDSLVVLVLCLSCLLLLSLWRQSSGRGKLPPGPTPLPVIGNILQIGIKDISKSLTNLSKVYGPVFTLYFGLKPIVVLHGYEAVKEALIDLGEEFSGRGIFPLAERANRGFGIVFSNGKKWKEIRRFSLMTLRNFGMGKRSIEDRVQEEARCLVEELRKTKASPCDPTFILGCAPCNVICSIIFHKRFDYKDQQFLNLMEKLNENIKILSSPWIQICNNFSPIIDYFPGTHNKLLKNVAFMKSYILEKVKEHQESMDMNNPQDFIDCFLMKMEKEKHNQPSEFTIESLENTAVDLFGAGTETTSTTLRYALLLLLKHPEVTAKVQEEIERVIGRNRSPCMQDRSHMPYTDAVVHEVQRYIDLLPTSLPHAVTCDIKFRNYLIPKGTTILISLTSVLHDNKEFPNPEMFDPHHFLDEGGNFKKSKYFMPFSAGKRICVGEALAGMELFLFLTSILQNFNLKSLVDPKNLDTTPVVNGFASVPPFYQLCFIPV
# Voltage-gated inwardly rectifying potassium channel KCNH2 (Homo sapiens), sequence (Q12809 whole entry, looked up): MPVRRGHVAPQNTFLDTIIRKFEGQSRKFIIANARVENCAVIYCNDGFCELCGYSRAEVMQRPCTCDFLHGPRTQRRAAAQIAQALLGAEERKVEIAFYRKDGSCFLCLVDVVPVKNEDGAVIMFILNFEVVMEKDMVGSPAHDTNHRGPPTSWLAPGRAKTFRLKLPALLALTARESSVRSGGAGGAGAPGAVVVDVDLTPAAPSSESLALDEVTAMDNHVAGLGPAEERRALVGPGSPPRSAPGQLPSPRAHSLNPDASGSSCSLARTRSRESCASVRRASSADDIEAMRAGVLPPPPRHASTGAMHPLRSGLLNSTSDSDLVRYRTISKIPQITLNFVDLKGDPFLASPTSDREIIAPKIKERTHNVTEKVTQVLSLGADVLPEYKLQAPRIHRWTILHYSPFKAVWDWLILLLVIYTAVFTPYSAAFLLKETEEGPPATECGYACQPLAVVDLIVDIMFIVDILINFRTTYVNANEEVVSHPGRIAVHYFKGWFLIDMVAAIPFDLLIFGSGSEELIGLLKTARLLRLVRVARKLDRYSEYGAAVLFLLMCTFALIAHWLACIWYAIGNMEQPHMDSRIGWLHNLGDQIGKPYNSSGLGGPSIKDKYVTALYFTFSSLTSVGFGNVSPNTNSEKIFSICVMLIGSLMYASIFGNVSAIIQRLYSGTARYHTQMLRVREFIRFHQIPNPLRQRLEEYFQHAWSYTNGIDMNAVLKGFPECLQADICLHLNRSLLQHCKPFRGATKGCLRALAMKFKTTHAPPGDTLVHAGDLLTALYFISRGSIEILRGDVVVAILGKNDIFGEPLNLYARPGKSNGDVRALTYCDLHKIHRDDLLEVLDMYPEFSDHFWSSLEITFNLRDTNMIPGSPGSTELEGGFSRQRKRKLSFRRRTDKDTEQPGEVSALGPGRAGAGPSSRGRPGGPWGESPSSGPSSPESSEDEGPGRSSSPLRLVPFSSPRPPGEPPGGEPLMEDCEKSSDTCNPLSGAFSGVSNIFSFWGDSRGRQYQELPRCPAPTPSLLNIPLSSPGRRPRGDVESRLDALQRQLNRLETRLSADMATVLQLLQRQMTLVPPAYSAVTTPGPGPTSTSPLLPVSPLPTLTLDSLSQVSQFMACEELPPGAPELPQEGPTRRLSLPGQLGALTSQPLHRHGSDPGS
# Cytochrome P450 2D6 (Homo sapiens), sequence (P10635 whole entry, looked up): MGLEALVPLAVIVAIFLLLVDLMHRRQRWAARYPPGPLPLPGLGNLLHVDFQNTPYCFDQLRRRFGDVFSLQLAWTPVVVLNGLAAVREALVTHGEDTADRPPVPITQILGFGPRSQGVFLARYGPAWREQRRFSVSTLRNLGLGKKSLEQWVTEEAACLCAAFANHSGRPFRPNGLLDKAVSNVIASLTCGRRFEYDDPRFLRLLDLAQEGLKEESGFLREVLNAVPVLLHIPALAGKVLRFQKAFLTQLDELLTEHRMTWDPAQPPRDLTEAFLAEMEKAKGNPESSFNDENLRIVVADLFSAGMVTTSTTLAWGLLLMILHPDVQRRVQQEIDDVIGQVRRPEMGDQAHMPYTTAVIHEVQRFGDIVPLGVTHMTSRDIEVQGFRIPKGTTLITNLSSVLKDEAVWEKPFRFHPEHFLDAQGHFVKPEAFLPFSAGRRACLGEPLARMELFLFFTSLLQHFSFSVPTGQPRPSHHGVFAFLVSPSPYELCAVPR
# Cytochrome P450 1A2 (Homo sapiens), sequence (P05177 whole entry, looked up): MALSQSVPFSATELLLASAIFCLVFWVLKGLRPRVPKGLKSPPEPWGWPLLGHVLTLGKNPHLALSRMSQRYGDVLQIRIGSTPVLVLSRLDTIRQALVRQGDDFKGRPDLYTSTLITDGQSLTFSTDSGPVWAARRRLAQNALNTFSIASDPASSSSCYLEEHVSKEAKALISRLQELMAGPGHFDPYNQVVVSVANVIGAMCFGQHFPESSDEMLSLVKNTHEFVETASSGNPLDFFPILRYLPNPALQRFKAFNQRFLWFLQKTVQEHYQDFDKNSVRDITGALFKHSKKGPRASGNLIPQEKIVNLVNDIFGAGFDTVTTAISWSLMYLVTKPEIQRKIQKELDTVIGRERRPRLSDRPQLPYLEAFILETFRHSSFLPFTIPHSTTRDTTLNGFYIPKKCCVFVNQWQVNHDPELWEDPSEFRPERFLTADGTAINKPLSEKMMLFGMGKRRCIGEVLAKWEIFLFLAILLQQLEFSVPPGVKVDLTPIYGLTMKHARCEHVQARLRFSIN
# Cytochrome P450 2C19 (Homo sapiens), sequence (P33261 whole entry, looked up): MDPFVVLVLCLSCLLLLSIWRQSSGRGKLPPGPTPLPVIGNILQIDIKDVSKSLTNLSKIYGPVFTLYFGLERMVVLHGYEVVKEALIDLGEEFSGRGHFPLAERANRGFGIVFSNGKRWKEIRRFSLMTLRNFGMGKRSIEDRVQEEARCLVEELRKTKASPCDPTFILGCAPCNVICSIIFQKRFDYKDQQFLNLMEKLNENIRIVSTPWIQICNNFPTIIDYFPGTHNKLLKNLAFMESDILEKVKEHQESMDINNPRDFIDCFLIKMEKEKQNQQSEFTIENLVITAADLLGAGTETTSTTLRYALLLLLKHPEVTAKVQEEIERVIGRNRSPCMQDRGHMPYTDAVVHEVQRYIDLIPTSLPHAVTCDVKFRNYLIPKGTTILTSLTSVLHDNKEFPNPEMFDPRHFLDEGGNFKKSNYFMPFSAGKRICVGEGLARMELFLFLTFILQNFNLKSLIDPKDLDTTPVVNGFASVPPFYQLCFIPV
SMILES,Potency [1],Potency [2],Potency [3],Potency [4],Potency [5],Potency [6],Potency [7],Potency [8],Potency [9]
O=C(CCl)c1ccccc1,inactive,inactive,inactive,32.1 µM (active) and 31.7 µM (active),57.2 µM (active),40.5 µM (active) and inactive,inactive,inactive,inactive
Cc1c(COC(=O)[C@@H]2[C@H](/C=C(\Cl)C(F)(F)F)C2(C)C)cccc1-c1ccccc1,inactive,inactive,inactive,inactive,7.79 µM (active) and 8.91 µM (active),19.6 µM (active) and 11.2 µM (active),inactive,–,inactive
Nc1ccc(Cl)cc1N,inactive,inactive,inactive,32.6 µM (active),20.8 µM (active) and 7.1 µM (active),32.6 µM (active),11.7 µM (active) and 10.9 µM (active),–,26.2 µM (active) and 5.64 µM (active)
CCCCC(CC)COC(=O)Cl (configuration not stated),inactive,inactive,inactive,inactive,inactive,inactive,inactive,inactive,inactive
C#CCOS(=O)OC1CCCCC1Oc1ccc(C(C)(C)C)cc1 (configuration not stated),inactive,inactive,inactive,22.5 µM (active) and 22.4 µM (active),895 nM (active) and 710 nM (active),503 nM (active) and 502 nM (active),8.95 µM (active) and 8.94 µM (active),–,1.59 µM (active) and 2.83 µM (active)
NC(=S)Nc1ccccc1,inactive,inactive,inactive,9.09 µM (active) and 35.6 µM (active),4.06 µM (active) and inactive,25.6 µM (active) and inactive,25.6 µM (active) and inactive,inactive,5.73 µM (active) and inactive
CCN(CC)N=O,inactive,inactive,inactive,inactive,22.6 µM (active),inactive,inactive,inactive,inactive
c1ccc(NNc2ccccc2)cc1,inactive,inactive,inactive,inactive,inactive,71.7 µM (active) and inactive,32 µM (active) and 12.6 µM (active),inactive,inactive
COP(=O)(OC)OC,inactive,inactive,inactive,inactive,9.01 µM (active) and inactive,32 µM (active) and inactive,35.9 µM (active) and inactive,inactive,16 µM (active) and inactive
CCN(CC)C(=O)SCc1ccc(Cl)cc1,inactive,inactive,inactive,inactive,581 nM (active) and 564 nM (active),32.7 µM (active) and 25.2 µM (active),13 µM (active) and 15.9 µM (active),–,inactive
c1ccc(-c2cccc(-c3ccccc3)c2)cc1,inactive,inactive,inactive,inactive,20.2 µM (active) and 8.94 µM (active),28.6 µM (active) and 31.7 µM (active),5.7 µM (active) and 5.64 µM (active),inactive,inactive
CCC(C)c1cc([N+](=O)[O-])cc([N+](=O)[O-])c1O (configuration not stated),inactive,inactive,inactive,inactive,inactive and 79.6 µM (active),inactive,inactive and 63.3 µM (active),–,inactive
CCOCN(C(=O)CCl)c1c(C)cccc1CC,inactive,inactive,inactive,inactive,9.47 µM (active) and 15.9 µM (active),30 µM (active) and 39.9 µM (active),33.6 µM (active) and inactive,inactive,inactive
COC(=O)c1sccc1S(=O)(=O)NC(=O)Nc1nc(C)nc(OC)n1,inactive,inactive,inactive,inactive,81.3 µM (active),inactive,inactive,–,inactive
C=CCN(CC=C)C(=O)C(Cl)Cl,inactive,inactive,inactive,inactive,inactive,inactive,inactive,–,inactive
CCC(C)(c1ccc(O)cc1)c1ccc(O)cc1,inactive,inactive,inactive,inactive,inactive,28.2 µM (active) and 22.4 µM (active),inactive,inactive,10 µM (active) and 15.9 µM (active)
Nc1c(Cl)cc([N+](=O)[O-])cc1Cl,inactive,inactive,inactive,35.8 µM (active) and inactive,40.2 µM (active) and 56.4 µM (active),inactive,1.79 µM (active) and 2.52 µM (active),–,inactive
Cc1ccccc1[N+](=O)[O-],inactive,inactive,inactive,inactive,inactive,inactive,inactive,inactive,inactive

SMILES,Potency [1],Potency [2],Potency [3],Potency [4],Potency [5],Potency [6],Potency [7],Potency [8],Potency [9]
Nc1ccc(Cl)c(Cl)c1,inactive,inactive,inactive,inactive,inactive,36.4 µM (active) and 35.6 µM (active),40.9 µM (active) and 35.6 µM (active),–,32.5 µM (active)
c1nc[nH]n1,inactive,inactive,inactive,inactive,inactive,inactive,62 µM (active) and 71 µM (active),–,inactive
CCOc1cc(C=O)ccc1O,inactive,inactive,inactive,inactive,inactive,inactive,40 µM (active) and 39.9 µM (active),inactive,inactive
CCCCN(CCCC)N=O,34.1 µM (active) and inactive,12.1 µM (active) and inactive,inactive,inactive,60.7 µM (active) and inactive,inactive,inactive,–,inactive
O=P(O)(O)CCCl,inactive,inactive,inactive,inactive,inactive,inactive,inactive,inactive,inactive
O=C(O)C(F)(F)C(F)(F)C(F)(F)C(F)(F)C(F)(F)C(F)(F)C(F)(F)F,inactive,inactive,inactive,inactive,79.6 µM (active) and inactive,1.78 µM (active) and 2.51 µM (active),inactive,inactive,inactive
Nc1cccnc1,inactive,inactive,inactive,inactive,71 µM (active),inactive,inactive,inactive,inactive
Cc1ccc(OP(=O)(Oc2ccc(C)cc2)Oc2ccc(C)cc2)cc1,inactive,inactive,inactive,inactive,3.99 µM (active) and 5.03 µM (active),7.09 µM (active) and 8.94 µM (active),7.09 µM (active) and 7.1 µM (active),–,7.09 µM (active) and 10 µM (active)
N#Cc1cc(Br)c(O)c(Br)c1,inactive,inactive,inactive,inactive,inactive,20 µM (active) and 15.3 µM (active),inactive,–,inactive
CCCCN(CC)c1c([N+](=O)[O-])cc(C(F)(F)F)cc1[N+](=O)[O-],inactive,inactive,inactive,inactive,72.1 µM (active) and 20 µM (active),31.7 µM (active),22.4 µM (active),–,inactive
Cc1ccc2c(c1N)C(=O)c1ccccc1C2=O,inactive,inactive,inactive,702 nM (active) and 5.64 µM (active),2.8 µM (active) and 5.03 µM (active),2.22 µM (active) and 3.99 µM (active),443 nM (active) and 633 nM (active),–,inactive
O=C1C=CC(=O)C=C1,inactive,inactive,inactive,inactive,inactive,inactive,40.1 µM (active),–,inactive
Clc1nc(Cl)nc(Cl)n1,inactive,inactive,inactive,inactive,inactive,inactive,inactive,inactive,inactive
CCCCCc1cc(O)cc(O)c1,inactive,inactive,inactive,10.1 µM (active) and 31.7 µM (active),3.57 µM (active) and 6.33 µM (active),11.3 µM (active) and 31.7 µM (active),17.9 µM (active) and 35.6 µM (active),–,5.05 µM (active) and 22.4 µM (active)
O=S(=O)(Oc1ccc(Cl)cc1)c1ccc(Cl)cc1,inactive,inactive,inactive,16.1 µM (active) and 28.3 µM (active),114 nM (active) and 126 nM (active),32.1 µM (active) and 25.2 µM (active),2.87 µM (active) and 4.48 µM (active),24.5 µM (active),inactive
CCN(N=O)C(N)=O,inactive,inactive,inactive,inactive,69.7 µM (active) and inactive,inactive,inactive,inactive,inactive
CC(C)Oc1cc(-n2nc(C(C)(C)C)oc2=O)c(Cl)cc1Cl,inactive,inactive,inactive,inactive,7 µM (active) and 3.99 µM (active),27.9 µM (active) and 25.2 µM (active),1.4 µM (active) and 2.83 µM (active),–,inactive

# Source: PubChem BioAssay (Tox21)
